# Inconclusive results are not listed. Where a call stands in place of a potency, no number is given. Activity calls are given as the source filed them. Calls come from the whole dose curve; as a rule, active = well fitted activation curve with a large enough effect; inconclusive = small, poorly fitted or top-dose-only effect; inactive = no such curve, though single readings can be large or run the other way.
# Target: Cellular tumor antigen p53 (Homo sapiens) (UniProt P04637)
# Test: Confirmatory qHTS for small molecule compounds that upregulate eGFP-tagged delta133p53alpha (in C-terminal) cells.
# Conditions: delta133p53alpha-eGFP (C-terminal) reporter cells, GFP fluorescence upregulation; series mostly up to 57.5 µM
# Text: Assay Development and Screening Technology
# National Center for Advancing Translational Sciences (NCATS),
# National Institute of Health (NIH), Rockville, Maryland
# Cellular senescence (CS) is one of the hallmarks of aging and age-related diseases. Senescent cells are characterized by an irreversible growth arrest, an increase in senescence-associated beta-galactosidase (SA-beta-gal) activity and p16INK4a expression, an activation of the DNA damage response pathways, and the emergence of a senescence-associated secretory phenotype (SASP).
# Delta133p53alpha, a human/primate-specific p53 protein isoform, delays or inhibits the induction of CS and SASP in various types of human cells, including progeria-derived fibroblasts, primary normal astrocytes, and CD8+ T lymphocytes. Induction of delta133p53alpha with small molecule compounds may provide therapeutic opportunities for inhibition of senescence/SASP-associated pathologies in progeria syndromes, astrocyte-mediated neuroprotection in neurodegenerative diseases, and possibly prevention and treatment of a wider range of senescence- and aging-associated diseases.
# Here we report the development and validation of a cell-based quantitative high throughput screening (qHTS) assay in 1,536-well format. This qHTS assay uses the NCI-H358 cell line with doxycycline-inducible expression of enhanced green fluorescent protein (eGFP)-tagged delta133p53alpha, which allows efficient and highly quantitative measurement of the protein levels.
# PROTOCOL TABLE (as described by Inglese J, Shamu CE and Guy RK. 2007)
# SEQUENCE No. (e.g., 1, 2, 3, etc.); […] (e.g., Cells, Incubation, Reagent, etc.); VALUE; DESCRIPTION.
# 1; Cells; 4uL; 800 doxycycline treated cells / well in doxycycline-free media, 1536-well black, clear-bottom low base Aurora microplates.
# 2; Compounds; 23 nL; Kalypsis pin tool (Wako) equipped with 1536-well pin heads, 5-azacytidine positive control.
# 3; Incubation; 24 hr; 37C, 5% CO2; 95% relative humidity.
# 4; Aspiration; 1x; BioTek EL406 washer dispenser (Agilent).
# 5; Fixing; 3.5% paraformaldehyde, BioTek EL406 washer dispenser (Agilent).
# 6; Washing; 1x PBS; BioTek EL406 washer dispenser (Agilent).
# 7; Nuclei staining; 1:1000 dilution of Hoechst 33342 (Thermofisher), BioTek EL406 washer dispenser (Agilent).
# 8; Incubation; 20 min; in the dark at room temperature.
# 9; Washing; 2x, 1x PBS (ThermoFisher), BioTek EL406 washer dispenser (Agilent).
# 10; Reagent; 10 uL; 1x PBS per well, sealed with clear adhesive tape.
# 11; Detection; Fluorescence, Acumen eX3 laser scanning cytometer (STP Labtech), GFP filters […].
# NOTES (numbers refer to sequence numbers above).
# 1. NCI-H358 cells expressing eGFP-tagged delta133p53alpha were grown in T75 culture flasks and treated with doxycycline for 24h, at 10 ng/ml for eGFP-D133p53a cells (N-terminal cell) and 100 ng/ml for D133p53a-eGFP cells (C-terminal cells). Cells were trypsinized, counted using a Counted 3 Automated Cell Counter (Thermo Fisher), and diluted to a concentration of 200,000 cells/ml. A Multidrop Combi Reagent Dispenser (ThermoFisher) was used to dispense 800 cells/well in […] of doxycycline-free media, into 1536-well black/clear bottom low base plates (AuroraMicroplates).
# 2. After plating cells, 23 nl of compound library, DMSO vehicle control or positive control (5-azacytidine) were transferred by Pin Tool (Wako). The plate map layout was the same for each plate: (column 1) non-doxycycline treated cells + DMSO vehicle control; (column 2) doxycycline treated cells + DMSO vehicle control baseline; (column 3) doxycycline treated cells + positive control 57.5 uM final concentration 5-azacytidine; (column 4) doxycycline treated cells + serial dilution of 5-azacytidine, 16-point 1:2 titration spanning 1.8 nM to […] final concentration; (columns 5-48) doxycycline treated cells + titration of library compounds.
# 3. Cells were incubated at 37 °C, 5 % CO2, 95% RH with breathable metal lid for 24h.
# 4-10. […]
# Chain of Cellular tumor antigen p53 (Homo sapiens) (P04637 whole entry, looked up): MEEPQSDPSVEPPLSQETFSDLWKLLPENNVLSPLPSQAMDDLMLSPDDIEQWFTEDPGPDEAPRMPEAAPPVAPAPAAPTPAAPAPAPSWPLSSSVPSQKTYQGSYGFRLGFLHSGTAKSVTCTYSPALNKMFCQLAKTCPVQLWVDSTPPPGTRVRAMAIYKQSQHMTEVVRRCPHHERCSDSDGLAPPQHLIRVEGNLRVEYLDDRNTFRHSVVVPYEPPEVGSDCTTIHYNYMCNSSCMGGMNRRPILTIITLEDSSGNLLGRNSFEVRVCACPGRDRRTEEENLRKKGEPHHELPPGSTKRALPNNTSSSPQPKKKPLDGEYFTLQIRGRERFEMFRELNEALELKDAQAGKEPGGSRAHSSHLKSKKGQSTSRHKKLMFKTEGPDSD
row,Structure (SMILES),Potency
1,c1ccc2c(c1)OCC(C1=NCCN1)O2 (centres undefined),inactive
2,CC1(C(=O)O)C2CCC(O2)C1(C)C(=O)O (centres undefined),inactive
3,CCS(=O)(=O)Nc1cccc(C(=C2CCCCC2)c2cnc[nH]2)c1,inactive
4,O=C1/C(=C\c2ccccc2)C[C@@]2(O)[C@H]3Cc4ccc(O)c5c4[C@@]2(CCN3CC2CC2)[C@H]1O5,15.3 µM (active)
5,Cc1c2ccncc2c(C)c2c1[nH]c1ccccc12,3.06 µM (active)
6,CCn1cnc2c(Nc3cccc(Cl)c3)nc(N[C@@H]3CCCC[C@@H]3N)nc21,9.68 µM (active)
7,N[C@H](CCCCCP(=O)(O)O)C(=O)O,inactive
8,CC1=NN=C(c2ccc(N)cc2)c2cc3c(cc2C1)OCO3,34.3 µM (active)
9,CC(=O)[C@H]1CC[C@H]2[C@@H]3CC[C@H]4C[C@](C)(O)CC[C@]4(C)[C@H]3CC[C@]12C,inactive
10,CC[C@@]1(O)C(=O)OCc2c1cc1n(c2=O)Cc2cc3ccccc3nc2-1,1.72 µM (active)
11,c1ccc2c(c1)[I+]c1ccccc1-2,19.3 µM (active)
12,CN1C2CCC1CC(OC(c1ccccc1)c1ccccc1N)C2 (centres undefined),inactive
13,CP(=O)(O)C1=CCNCC1,inactive
14,C[C@]12Cc3cn4c(nc3C=C1CCC1C2CC[C@@]2(C)[C@H]1CC[C@@]2(O)C#N)nc1ccccc14 (some centres undefined),19.3 µM (active)

# Source: PubChem BioAssay AID2060323 (National Center for Advancing Translational Sciences (NCATS), 2025)
